The text below walks through data of article PMC4552634, “A New Set of Chemical Starting Points with Plasmodium falciparum Transmission-Blocking Potential for Antimalarial Drug Discovery” (PLoS ONE, 2015).

Molecules are shown by their SMILES. The whole screen tested about 13,000 compounds, of which about 3,200 (25%) showed an effect of 50% or more. This is one part of the list.

For the test, the system named is P. falciparum stage V gametocytes. Details: BacTiter-Glo ATP luminescence viability of purified stage V gametocytes in 384-well plates, per cent inhibition versus DMSO. The following applies: 48 h, 5 µM; inhibitor.
As usually defined, the % Inhibition is the relative decrease from the control value, in per cent. With `Cc1cc2nc(-c3ccc(OCC(=O)NCc4ccc(C(C)(C)C)cc4)cc3)[nH]c2cc1C` [TCMDC-140440], the “% Inhibition” value was found to be 63.48%.

For `CC(C)(C)c1cc(C(=O)N2CCN(c3cnccn3)CC2)n(Cc2ccccc2)n1` [TCMDC-133778], the “% Inhibition” value came to 6.708%.

As to `Cc1ccc(N(CCC(=N)N)Cc2ccccc2)cc1` [TCMDC-132096], the “% Inhibition” value amounted to 26.05%.

Take `O=C(/C=C/c1ccsc1)NC1CCC(CN2CCC(c3c[nH]c4ccccc34)CC2)CC1` (stereo not drawn) [TCMDC-140294]: the “% Inhibition” value is given as -21.49%.

Regarding `CC(Cc1ccc(CN(CC(N)=O)Cc2ccc(CC(C)NCCc3cccc(Cl)c3)cc2)cc1)NCCc1cccc(Cl)c1` (stereo not drawn) [TCMDC-139804], the “% Inhibition” value was determined as 113.4%.

Regarding `O=C(Nc1ccccc1)N(Cc1cccc(-c2cccc(CNCc3ccc4c(c3)OCO4)c2)c1)C1CCN(Cc2ccccc2)CC1` [TCMDC-140590], the “% Inhibition” value came out at 57.66%.

Take `CCCCCCn1c(Sc2ccc(C#N)c([N+](=O)[O-])c2)nnc1-c1ccccc1` [TCMDC-135607]: the “% Inhibition” value is 41.57%.

Take `O=C(CC1CCCCC1)NCC(NCCCNc1cc(=O)c2ccccc2[nH]1)c1cc(Br)cc(Br)c1` (stereo not drawn) [TCMDC-140315]: the “% Inhibition” value is listed as -37.31%.

Regarding `O=C(NC1CC1)c1ccc(N2CCC(Cc3ccccc3)CC2)nc1` [TCMDC-134591], the “% Inhibition” value is given as 24.62%.

In the case of `O=S(=O)(c1cc(Cl)sc1Cl)N(CCC(O)(C(F)(F)F)C(F)(F)F)Cc1cccc(O)c1` [TCMDC-133476], the “% Inhibition” value is on record as 47.79%.

With `CCn1c(-c2nonc2N)nc2c(-c3cccc(NC(=O)Nc4ccc(C#N)cc4)c3)ncc(OCCCN)c21` [TCMDC-136194], the “% Inhibition” value turned out to be 88.46%.

Turning to `Fc1ccc2[nH]c3c(NCCN4CCCCC4)ncnc3c2c1` [TCMDC-123757], the “% Inhibition” value is recorded as -41.7%.

For the compound `N#Cc1ccc(N(CCOC(=O)c2ccc(Br)s2)Cc2ccccc2C(F)(F)F)cc1C(F)(F)F` [TCMDC-135739], the “% Inhibition” value is recorded as 59.47%.

In the case of `CCC(C)(C)c1ccc(N2C(N)=NC(N)=NC2(C)C)cc1` [TCMDC-137919], the “% Inhibition” value is 8.342%.

Regarding `CN(c1ccc(F)cc1)S(=O)(=O)c1ccc(Cl)c(C(=O)Nc2cccc(C#N)c2)c1` [TCMDC-123717], the “% Inhibition” value is 11.84%.

In the case of `CCCCCCn1c(Sc2ccc(C#N)c([N+](=O)[O-])c2)nnc1-c1cc(OC)cc(OC)c1` [TCMDC-135589], the “% Inhibition” value is given as 37.66%.

For `COc1cc(-c2nc(C(C)(C)CN)[nH]c2-c2ccncc2)ccc1Br` [TCMDC-140674], the “% Inhibition” value worked out at -82.82%.

Regarding `Cn1c(NC(=O)C2CCC(CNC(=O)c3ccc(O)c(-c4cccc([N+](=O)[O-])c4)c3)CC2)nc2ccccc21` (stereo not drawn) [TCMDC-140883], the “% Inhibition” value is 1.197%.
